# According to PubChem BioAssay:
# A number with no mark means an inactive call. The rule behind the calls is not given here.
# Target: Pantothenate synthetase (Mycobacterium tuberculosis (strain ATCC 25618 / H37Rv)) (UniProt P9WIL5)
# Assay: Recombinant Mtb pantothenate synthetase (PanC) inhibitors, coupled enzyme, confirmatory (AID 375);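 note: 0% = full reaction with vehicle and 100% = no enzyme background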
# Details: coupled enzyme assay; at 10 µM, hits give high values
# Chain of Pantothenate synthetase (Mycobacterium tuberculosis (strain ATCC 25618 / H37Rv)) (P9WIL5 whole entry, looked up): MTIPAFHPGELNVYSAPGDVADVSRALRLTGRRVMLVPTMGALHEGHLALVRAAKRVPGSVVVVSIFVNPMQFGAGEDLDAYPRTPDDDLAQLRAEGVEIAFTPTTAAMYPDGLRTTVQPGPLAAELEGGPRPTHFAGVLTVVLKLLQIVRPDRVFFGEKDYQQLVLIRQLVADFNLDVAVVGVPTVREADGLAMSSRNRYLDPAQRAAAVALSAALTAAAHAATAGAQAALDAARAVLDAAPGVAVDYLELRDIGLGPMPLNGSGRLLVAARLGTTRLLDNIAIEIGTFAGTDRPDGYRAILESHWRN
row,Compound,inhibition [%]
1,O=C(NCc1ccccn1)c1ccc2nc(-c3ccco3)c(-c3ccco3)nc2c1,1
2,CC(=O)NCCc1ccc(S(=O)(=O)NCc2ccc3c(c2)OCO3)cc1,0
3,COc1ccc(CCNc2oc(-c3ccccc3OC)nc2C#N)cc1,2
4,Cc1ccccc1NC(=O)C1CC(=O)N(c2ccccc2F)C1 (configuration not stated),1
5,Cc1ccc(NC(=O)CC2Nc3ccccc3NC2=O)cc1Cl (configuration not stated),0
6,C=CCn1c(COc2ccc(CC)cc2)nnc1SC/C(O)=C(\C#N)c1nc2ccccc2[nH]1,5
7,Cc1ccc2nc3c(cc(C(=O)NCC4CCCO4)n3C)c(=O)n2c1 (configuration not stated),0
8,Cc1c(C(=O)N2CCOCC2)oc2ccc(S(=O)(=O)N3CCCC3)cc12,0
9,CCS(=O)(=O)N1CCC(C(=O)NCCc2ccc(C)cc2)CC1,0
10,CC(C)NC(=O)CSCc1ccccc1Cl,13
11,COC(=O)c1ccc(CSc2nc3c(cnn3-c3ccc(C)c(C)c3)c(=O)[nH]2)o1,3
12,COc1ccc(S(=O)(=O)NCc2ccc(C(=O)O)cc2)cc1,0
13,CCN1C(=C2C(=O)c3ccccc3C2=O)C=Cc2ccccc21,0
14,Cc1cc(NC(=O)c2cnn3cccnc23)no1,3
15,COc1ccc(-c2cc(C(F)(F)F)nc(N3CCN(c4ccc(F)cc4)CC3)n2)cc1OC,0
16,c1ccc(-n2nnnc2OCCOc2nnnn2-c2ccccc2)cc1,3
17,Cc1ccc2c(C(=O)CN3CCSCC3)c(C)[nH]c2c1,0
